Assay results from PubChem BioAssay (NCI).
This is part of a sample that, as a whole, favours compounds with a hit. Of some 79,000 tested, about 15% had one in any assay. Calls of active or inactive are those of the source. Cut-off read from the data, not from the text of the source: active = growth inhibition above about 70%; inactive = the rest.

Legend:
[1] = NCI Yeast Anticancer Drug Screen. Data for the mlh1 strain (AID 171);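 note: 0% = growth of vehicle-treated control cultures of the same strain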; settings: S. cerevisiae mlh1 strain growth inhibition, stronger effect = higher value
In short: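 Yeast carrying a defined genetic alteration in DNA damage repair or cell cycle control were exposed to test compounds. Growth inhibition was measured relative to vehicle-treated controls.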

[2] = NCI Yeast Anticancer Drug Screen. Data for the sgs1 strain (AID 173);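 note: 0% = growth of vehicle-only control cultures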; settings: S. cerevisiae sgs1 mutant, stronger effect = higher value
In short: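 Yeast mutant strains carrying defined defects in DNA damage repair or cell cycle control were exposed to test compounds. Growth inhibition was scored against vehicle-treated controls.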

[3] = NCI Yeast Anticancer Drug Screen. Data for the mlh1 rad18 strain (AID 175); settings: S. cerevisiae mlh1 rad18 strain growth inhibition, stronger effect = higher value
In short: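 Growth inhibition of the yeast strain was measured after compound exposure and expressed relative to vehicle-treated controls. The strain carries defined defects in DNA damage repair.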

[4] = NCI Yeast Anticancer Drug Screen. Data for the rad18 strain (AID 177); settings: S. cerevisiae rad18 mutant growth inhibition, stronger effect = higher value
In short: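 Yeast carrying a defined DNA damage repair alteration were exposed to compounds. Growth inhibition was expressed relative to vehicle-treated controls.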

[5] = NCI Yeast Anticancer Drug Screen. Data for the wt1 strain (AID 149);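 note: 0% = growth of vehicle-treated wt1 cultures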; settings: S. cerevisiae wt1 strain (SPY 50644) growth inhibition, stronger effect = higher value
In short: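 wt1 yeast, compound-treated; % growth inhibition vs vehicle control.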

[6] = NCI Yeast Anticancer Drug Screen. Data for the rad50EPP+ strain (AID 151);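 note: 0% = growth of vehicle-treated control cultures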; settings: S. cerevisiae rad50 mutant strain, stronger effect = higher value
In short: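 Yeast strain carrying rad50 alteration (rad50EPP+) exposed to compounds; growth inhibition measured relative to vehicle-treated controls.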

[7] = NCI Yeast Anticancer Drug Screen. Data for the rad50 strain (AID 155);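 note: 0% = growth of vehicle-only cultures of the same strain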; settings: S. cerevisiae rad50 strain growth inhibition, stronger effect = higher value
In short: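 Genetically altered yeast (DNA repair pathway); compound treatment; growth inhibition vs vehicle ctrl.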

[8] = NCI Yeast Anticancer Drug Screen. Data for the mec2-1 strain (AID 157); settings: S. cerevisiae mec2-1 strain, stronger effect = higher value
In short: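 mec2-1 yeast strain, carrying an alteration in DNA damage repair or cell cycle control, was exposed to compounds; growth inhibition was measured relative to vehicle-treated controls.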

[9] = NCI Yeast Anticancer Drug Screen. Data for the rad14 strain (AID 159);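 note: 0% = growth of vehicle-treated control cultures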; settings: S. cerevisiae rad14 strain growth inhibition, stronger effect = higher value
In short: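 Test compounds were applied to a repair-deficient yeast strain. Its growth was then compared with that of cultures given vehicle alone, and inhibition was expressed relative to those controls.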

[10] = NCI Yeast Anticancer Drug Screen. Data for the sgs1 mgt1 strain (AID 161);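 note: 0% = growth of cultures given vehicle only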; settings: S. cerevisiae sgs1 mgt1 strain, stronger effect = higher value
In short: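 Compounds are added to genetically altered yeast, and growth is compared with cultures given vehicle alone to give percent inhibition.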

[11] = NCI Yeast Anticancer Drug Screen. Data for the CLN2oe strain (AID 163);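 note: 0% = growth of vehicle-only control cultures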; settings: S. cerevisiae CLN2oe strain, stronger effect = higher value
In short: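 Yeast cells carrying a defined cell-cycle control alteration were exposed to test compounds. Growth inhibition was scored against vehicle-treated control cultures.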

[12] = NCI Yeast Anticancer Drug Screen. Data for the cln2 rad14 strain (AID 165);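 note: 0% = growth equal to vehicle treated cultures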; settings: S. cerevisiae cln2 rad14 strain, stronger effect = higher value
In short: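 Yeast carrying cln2 and rad14 alterations (cell cycle control and DNA damage repair) were exposed to compounds. Growth inhibition was measured against vehicle-treated controls.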

[13] = NCI Yeast Anticancer Drug Screen. Data for the bub3 strain (AID 167); settings: S. cerevisiae bub3 mutant strain, stronger effect = higher value
In short: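 Yeast carrying a defined mutation is treated with each compound, and growth is compared with that of vehicle-exposed cells to give inhibition.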

[14] = NCI Yeast Anticancer Drug Screen. Data for the wt2 strain (AID 169);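 note: 0% = growth of vehicle-treated yeast cultures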; settings: S. cerevisiae wt2 strain growth inhibition, stronger effect = higher value
In short: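 Yeast cells were exposed to test compounds, and growth inhibition was measured relative to vehicle-treated controls.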

[15] = NCI Yeast Anticancer Drug Screen. Data for the rad52 strain (AID 147);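 note: 0% = growth of vehicle-treated control cultures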; settings: S. cerevisiae rad52 mutant growth inhibition, stronger effect = higher value
In short: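 Yeast strain carrying a DNA damage repair alteration was exposed to test compounds. Growth inhibition was measured relative to vehicle-treated controls.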

[16] = NCI Yeast Anticancer Drug Screen. Data for the mgt1 strain (AID 153); settings: S. cerevisiae mgt1 mutant growth inhibition, stronger effect = higher value
In short: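 Yeast mgt1 strain (DNA repair/cell-cycle alteration panel) exposed to compounds; growth inhibition measured relative to vehicle-treated controls.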

[17] = at 5.0 µM (retest, dose inferred, filed as 0.5)
[18] = at 50.0 µM (retest, dose inferred, filed as 5.0)

Measured: growth inhibition

CCOC(=O)C1C2c3ccccc3C(c3ccccc32)C1C(=O)OCC (centres undefined)
inactive: [1]; at 1.2 µM -1% | [1]; at 3.7 µM 6% | [1]; at 11.0 µM 7% | [1]; at 33.0 µM 16% | [2]; at 1.2 µM -9% | [2]; at 3.7 µM -19% | [2]; at 11.0 µM 12% | [2]; at 33.0 µM 19% | [3]; [17] 16% | [3]; at 50.0 µM 53.1% | [4]; at 1.2 µM 1% | [4]; at 3.7 µM 8% | [4]; at 11.0 µM 9% | [4]; at 33.0 µM 11%
active: [1]; at 100.0 µM 86% | [2]; at 100.0 µM 97% | [3]; [18] 87% | [4]; at 100.0 µM 91%

O=c1c2ccccc2[se]n1-c1cccnc1
active: [6]; at 3.7 µM 94% | [6]; at 11.0 µM 98% | [6]; at 33.0 µM 98% | [6]; at 100.0 µM 87% | [7]; at 33.0 µM 92% | [7]; at 100.0 µM 90% | [8]; at 11.0 µM 77% | [8]; at 33.0 µM 98% | [8]; at 100.0 µM 94% | [9]; at 33.0 µM 89% | [9]; at 100.0 µM 84% | [11]; at 33.0 µM 84% | [11]; at 100.0 µM 83% | [13]; at 11.0 µM 81% | [13]; at 33.0 µM 98% | [13]; at 100.0 µM 91% | [1]; at 11.0 µM 98% | [1]; at 33.0 µM 99% | [1]; at 100.0 µM 93% | [2]; at 11.0 µM 80% | [2]; at 33.0 µM 96% | [2]; at 100.0 µM 82% | [3]; [18] 89%
inactive: [5]; at 1.2 µM -5% | [5]; at 3.7 µM -6% | [5]; at 11.0 µM 21% | [5]; at 33.0 µM 29% | [5]; at 100.0 µM 56% | [6]; at 1.2 µM 67% | [7]; at 1.2 µM -6% | [7]; at 3.7 µM 27% | [7]; [17] 8% | [7]; at 11.0 µM 65% | [7]; [18] 64% | [7]; at 50.0 µM 23.1% | [8]; at 1.2 µM -18% | [8]; at 3.7 µM 20% | [8]; [17] -20% | [8]; [18] 55% | [8]; at 50.0 µM -6.2% | [9]; at 1.2 µM -28% | [9]; at 3.7 µM 2% | [9]; at 11.0 µM 38% | [10]; [17] 58% | [10]; [18] 21% | [10]; at 50.0 µM 7.85% | [11]; at 1.2 µM 24% | [11]; at 3.7 µM 21% | [11]; at 11.0 µM 58% | [12]; [17] 9% | [12]; [18] 40% | [12]; at 50.0 µM 15.5% | [13]; at 1.2 µM 8% | [13]; at 3.7 µM 14% | [13]; [17] -28% | [13]; [18] 38% | [13]; at 50.0 µM -6.15% | [14]; at 1.2 µM 18% | [14]; at 3.7 µM 18% | [14]; at 11.0 µM 25% | [14]; at 33.0 µM 42% | [14]; at 100.0 µM 60% | [1]; at 1.2 µM 36% | [1]; at 3.7 µM 51% | [2]; at 1.2 µM 23% | [2]; at 3.7 µM 19% | [3]; [17] -14% | [3]; at 50.0 µM 43.9%

CO[C@H](/C(C)=C/C=C/C(C)=C/c1coc(C)n1)[C@H](C)[C@H]1C[C@@H](O)[C@@]2(C)O[C@H]2/C=C/[C@@H](C)[C@@H]2C[C@@H](CC(=O)O2)C[C@H]2O[C@@H]2C(=O)O1
active: [15]; at 100.0 µM 93% | [16]; at 100.0 µM 94% | [7]; [18] 89% | [7]; at 100.0 µM 93% | [8]; [18] 93% | [8]; at 100.0 µM 93% | [9]; at 100.0 µM 91% | [10]; [18] 91% | [11]; at 100.0 µM 88% | [13]; at 33.0 µM 89% | [13]; [18] 95% | [13]; at 50.0 µM 83.3% | [13]; at 100.0 µM 96% | [14]; at 33.0 µM 81% | [14]; at 100.0 µM 92% | [1]; at 100.0 µM 94% | [2]; at 100.0 µM 91% | [3]; [18] 89%
inactive: [15]; at 1.2 µM 6% | [15]; at 3.7 µM -2% | [15]; at 11.0 µM 14% | [15]; at 33.0 µM 17% | [6]; at 1.2 µM -17% | [6]; at 3.7 µM -9% | [6]; at 11.0 µM -21% | [6]; at 33.0 µM -8% | [6]; at 100.0 µM -23% | [16]; at 1.2 µM -4% | [16]; at 3.7 µM -14% | [16]; at 11.0 µM -6% | [16]; at 33.0 µM 24% | [7]; at 1.2 µM -6% | [7]; at 3.7 µM -15% | [7]; [17] -9% | [7]; at 11.0 µM -26% | [7]; at 33.0 µM 4% | [7]; at 50.0 µM 39.1% | [8]; at 1.2 µM -9% | [8]; at 3.7 µM -5% | [8]; [17] -9% | [8]; at 11.0 µM -16% | [8]; at 33.0 µM 16% | [8]; at 50.0 µM 49.2% | [9]; at 1.2 µM -28% | [9]; at 3.7 µM -17% | [9]; at 11.0 µM -8% | [9]; at 33.0 µM -8% | [10]; [17] 15% | [10]; at 50.0 µM 20.6% | [11]; at 1.2 µM -24% | [11]; at 3.7 µM -17% | [11]; at 11.0 µM -13% | [11]; at 33.0 µM 1% | [12]; [17] 8% | [12]; [18] 54% | [12]; at 50.0 µM 19.4% | [13]; at 1.2 µM -19% | [13]; at 3.7 µM -10% | [13]; [17] 37% | [13]; at 11.0 µM 9% | [14]; at 1.2 µM -12% | [14]; at 3.7 µM -4% | [14]; at 11.0 µM -6% | [1]; at 1.2 µM 10% | [1]; at 3.7 µM 7% | [1]; at 11.0 µM 11% | [1]; at 33.0 µM 44% | [2]; at 1.2 µM 1% | [2]; at 3.7 µM 2% | [2]; at 11.0 µM -6% | [2]; at 33.0 µM 8% | [3]; [17] -9% | [3]; at 50.0 µM 33.4%
